# Reference: article PMC7862700, “An all-to-all approach to the identification of sequence-specific readers for epigenetic DNA modifications on cytosine”
# What was measured:
# Experiment in all cases: DAPPL (digital affinity profiling via proximity ligation, sequencing); 10 mM Tris-HCl pH 7.5, 50 mM NaCl, 1 mM DTT, 4% glycerol, room temperature, 30 min; GST-TFs on glutathione beads, 16-mer random dsDNA library, 0.1% formaldehyde crosslink after washing; high values mean tight binding
# FLI1 = target: T1, FLI1 (Homo sapiens, UniProt Q01543 1-452); conditions: protein: recombinant; tags: N-terminal GST; dsDNA, one strand shown
# T1 sequence: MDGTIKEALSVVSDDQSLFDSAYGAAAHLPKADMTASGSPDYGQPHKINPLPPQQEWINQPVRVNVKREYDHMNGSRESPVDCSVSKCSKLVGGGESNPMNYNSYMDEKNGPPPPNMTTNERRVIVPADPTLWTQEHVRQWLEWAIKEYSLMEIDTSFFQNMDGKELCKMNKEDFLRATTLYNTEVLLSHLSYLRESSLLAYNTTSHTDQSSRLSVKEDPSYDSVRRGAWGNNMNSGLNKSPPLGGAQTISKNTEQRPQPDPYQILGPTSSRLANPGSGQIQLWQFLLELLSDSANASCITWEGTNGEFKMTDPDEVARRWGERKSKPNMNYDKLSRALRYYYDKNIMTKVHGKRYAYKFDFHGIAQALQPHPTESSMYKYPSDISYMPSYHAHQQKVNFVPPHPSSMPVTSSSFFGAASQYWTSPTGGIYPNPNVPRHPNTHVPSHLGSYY
# Outline: (§1)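 Yeast served to express human transcription factors as GST fusions, which were then captured on glutathione beads and labelled with DNA barcodes. Pooled with a tag-only sample, they were incubated with 200 nmole of a 16-mer random double-stranded DNA library for 30 min at room temperature in Tris/NaCl/DTT/glycerol buffer, washed, crosslinked with 0.1% formaldehyde, ligated by proximity, amplified by PCR and sequenced. Dividing each hexamer's read frequency for a factor by its frequency for the tag-only sample gives the binding signal.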
# ELK1 = target: T2, ELK1 (Homo sapiens, UniProt P19419 1-428); conditions: protein: recombinant; tags: N-terminal GST; dsDNA, one strand shown
# T2 sequence: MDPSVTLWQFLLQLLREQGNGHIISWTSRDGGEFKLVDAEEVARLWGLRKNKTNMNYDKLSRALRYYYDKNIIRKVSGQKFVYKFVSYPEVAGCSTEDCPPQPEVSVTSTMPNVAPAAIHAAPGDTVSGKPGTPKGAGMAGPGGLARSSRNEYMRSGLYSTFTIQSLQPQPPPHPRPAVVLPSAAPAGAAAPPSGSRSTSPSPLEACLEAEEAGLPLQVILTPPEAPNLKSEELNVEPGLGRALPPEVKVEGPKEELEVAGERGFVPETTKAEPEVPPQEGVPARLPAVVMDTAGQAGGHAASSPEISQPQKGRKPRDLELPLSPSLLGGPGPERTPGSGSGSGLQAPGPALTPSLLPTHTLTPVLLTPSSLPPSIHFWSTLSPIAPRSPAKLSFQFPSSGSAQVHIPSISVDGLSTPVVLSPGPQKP
# Outline: as §1
# GABPA = target: T3, GABPA (Homo sapiens, UniProt Q06546 1-454); conditions: protein: recombinant; tags: N-terminal GST; dsDNA, one strand shown
# T3 sequence: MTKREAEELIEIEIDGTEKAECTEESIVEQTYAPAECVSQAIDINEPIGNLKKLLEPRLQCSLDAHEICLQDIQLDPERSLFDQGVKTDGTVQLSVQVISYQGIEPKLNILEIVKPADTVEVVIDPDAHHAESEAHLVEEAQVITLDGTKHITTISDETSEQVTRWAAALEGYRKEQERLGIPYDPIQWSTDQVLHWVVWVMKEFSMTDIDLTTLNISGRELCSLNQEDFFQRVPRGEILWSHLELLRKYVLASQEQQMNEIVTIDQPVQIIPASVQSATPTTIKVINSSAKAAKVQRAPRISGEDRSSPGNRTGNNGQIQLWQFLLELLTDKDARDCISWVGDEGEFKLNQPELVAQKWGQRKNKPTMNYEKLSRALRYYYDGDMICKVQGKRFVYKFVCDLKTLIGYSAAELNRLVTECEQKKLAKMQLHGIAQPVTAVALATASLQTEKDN
# Outline: as §1
# ERG = target: T4, ERG (Homo sapiens, UniProt P11308 1-479); conditions: protein: recombinant; tags: N-terminal GST; dsDNA, one strand shown
# T4 sequence: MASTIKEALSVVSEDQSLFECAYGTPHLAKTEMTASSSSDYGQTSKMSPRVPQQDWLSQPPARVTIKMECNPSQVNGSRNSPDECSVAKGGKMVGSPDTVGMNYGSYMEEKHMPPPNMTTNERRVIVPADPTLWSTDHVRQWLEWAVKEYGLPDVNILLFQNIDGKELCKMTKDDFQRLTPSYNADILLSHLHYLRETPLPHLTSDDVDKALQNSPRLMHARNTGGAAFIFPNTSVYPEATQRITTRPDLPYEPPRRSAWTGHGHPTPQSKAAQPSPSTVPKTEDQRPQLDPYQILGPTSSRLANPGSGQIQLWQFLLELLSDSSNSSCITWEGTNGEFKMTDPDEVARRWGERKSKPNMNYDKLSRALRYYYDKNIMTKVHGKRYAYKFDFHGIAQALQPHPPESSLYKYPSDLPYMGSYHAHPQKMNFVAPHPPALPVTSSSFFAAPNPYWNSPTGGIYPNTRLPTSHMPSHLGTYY
# Outline: as §1
# ELF1 = ELF1 (Homo sapiens, UniProt P32519 1-619); conditions: protein: recombinant; tags: N-terminal GST; dsDNA, one strand shown
# Outline: as §1
# EHF = target: T5, EHF (Homo sapiens, UniProt Q9NZC4 1-300); conditions: protein: recombinant; tags: N-terminal GST; dsDNA, one strand shown
# T5 sequence: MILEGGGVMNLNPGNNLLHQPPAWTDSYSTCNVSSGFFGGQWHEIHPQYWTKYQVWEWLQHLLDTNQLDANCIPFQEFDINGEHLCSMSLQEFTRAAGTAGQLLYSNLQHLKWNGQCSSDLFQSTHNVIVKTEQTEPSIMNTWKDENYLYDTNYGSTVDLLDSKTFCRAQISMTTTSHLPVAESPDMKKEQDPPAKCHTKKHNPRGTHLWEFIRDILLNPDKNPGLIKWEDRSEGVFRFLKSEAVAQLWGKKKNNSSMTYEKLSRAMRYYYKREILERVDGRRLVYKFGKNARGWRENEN
# Outline: as §1
# SPI1 = SPI1 (Homo sapiens, UniProt P17947 1-270); conditions: protein: recombinant; tags: N-terminal GST; dsDNA, one strand shown
# Outline: as §1
# SPIB = SPIB (Homo sapiens, UniProt Q01892 1-262); conditions: protein: recombinant; tags: N-terminal GST; dsDNA, one strand shown
# Outline: as §1
# ELK3 = target: T6, ELK3 (Homo sapiens, UniProt P41970 1-407); conditions: protein: recombinant; tags: N-terminal GST; dsDNA, one strand shown
# T6 sequence: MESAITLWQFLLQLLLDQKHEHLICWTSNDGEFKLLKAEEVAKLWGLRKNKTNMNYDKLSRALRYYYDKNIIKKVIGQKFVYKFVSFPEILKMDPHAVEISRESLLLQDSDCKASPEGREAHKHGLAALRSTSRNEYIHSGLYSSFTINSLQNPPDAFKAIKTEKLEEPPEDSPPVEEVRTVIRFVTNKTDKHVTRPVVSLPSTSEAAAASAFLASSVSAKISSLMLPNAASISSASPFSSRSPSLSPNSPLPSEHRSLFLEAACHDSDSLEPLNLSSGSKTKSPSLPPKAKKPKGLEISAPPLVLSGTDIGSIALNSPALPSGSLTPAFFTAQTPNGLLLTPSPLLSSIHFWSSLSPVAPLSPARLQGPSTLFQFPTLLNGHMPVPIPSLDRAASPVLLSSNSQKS
# Outline: as §1
# FEV = target: T7, FEV (Homo sapiens, UniProt Q99581 1-238); conditions: protein: recombinant; tags: N-terminal GST; dsDNA, one strand shown
# T7 sequence: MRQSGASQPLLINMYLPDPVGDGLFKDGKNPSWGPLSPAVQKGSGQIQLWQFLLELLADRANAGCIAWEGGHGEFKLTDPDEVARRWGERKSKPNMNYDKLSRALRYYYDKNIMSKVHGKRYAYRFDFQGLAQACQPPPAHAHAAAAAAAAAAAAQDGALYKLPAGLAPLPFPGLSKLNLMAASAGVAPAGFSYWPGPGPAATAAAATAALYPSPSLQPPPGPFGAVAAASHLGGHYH
# Outline: as §1
# ETV5 = ETV5 (Homo sapiens, UniProt P41161 1-510); conditions: protein: recombinant; tags: N-terminal GST; dsDNA, one strand shown
# Outline: as §1
# HSF1 = HSF1 (Homo sapiens, UniProt Q00613 1-529); conditions: protein: recombinant; tags: N-terminal GST; chain copies: 3; dsDNA, one strand shown
# Outline: as §1
# SPIC = target: T8, SPIC (Homo sapiens, UniProt Q8N5J4 1-248); conditions: protein: recombinant; tags: N-terminal GST; dsDNA, one strand shown
# T8 sequence: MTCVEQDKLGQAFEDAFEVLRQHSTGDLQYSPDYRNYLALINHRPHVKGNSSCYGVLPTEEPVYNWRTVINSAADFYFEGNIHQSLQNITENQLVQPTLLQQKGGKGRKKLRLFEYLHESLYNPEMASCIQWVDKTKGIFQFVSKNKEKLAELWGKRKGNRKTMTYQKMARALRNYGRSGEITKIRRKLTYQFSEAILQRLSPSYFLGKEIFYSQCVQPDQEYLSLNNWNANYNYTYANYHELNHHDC
# Outline: as §1
# ELF4 = ELF4 (Homo sapiens, UniProt Q99607 1-663); conditions: protein: recombinant; tags: N-terminal GST; dsDNA, one strand shown
# Outline: as §1
# ELK4 = target: T9, ELK4 (Homo sapiens, UniProt P28324-2 1-405); conditions: protein: recombinant; tags: N-terminal GST; dsDNA, one strand shown
# T9 sequence: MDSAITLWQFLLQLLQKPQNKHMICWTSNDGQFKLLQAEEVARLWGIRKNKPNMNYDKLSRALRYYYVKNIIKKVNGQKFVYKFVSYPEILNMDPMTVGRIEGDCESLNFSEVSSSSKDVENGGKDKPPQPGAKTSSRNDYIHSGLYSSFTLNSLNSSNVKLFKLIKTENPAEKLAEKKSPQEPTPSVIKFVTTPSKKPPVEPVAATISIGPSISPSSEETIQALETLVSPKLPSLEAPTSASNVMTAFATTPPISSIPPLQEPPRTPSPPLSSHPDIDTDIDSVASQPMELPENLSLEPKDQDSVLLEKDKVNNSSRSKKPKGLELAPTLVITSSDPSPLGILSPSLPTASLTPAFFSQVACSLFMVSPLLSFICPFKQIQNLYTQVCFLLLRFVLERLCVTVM
# Outline: as §1
# ETV2 = target: T10, ETV2 (Homo sapiens, UniProt O00321 1-342); conditions: protein: recombinant; tags: N-terminal GST; dsDNA, one strand shown
# T10 sequence: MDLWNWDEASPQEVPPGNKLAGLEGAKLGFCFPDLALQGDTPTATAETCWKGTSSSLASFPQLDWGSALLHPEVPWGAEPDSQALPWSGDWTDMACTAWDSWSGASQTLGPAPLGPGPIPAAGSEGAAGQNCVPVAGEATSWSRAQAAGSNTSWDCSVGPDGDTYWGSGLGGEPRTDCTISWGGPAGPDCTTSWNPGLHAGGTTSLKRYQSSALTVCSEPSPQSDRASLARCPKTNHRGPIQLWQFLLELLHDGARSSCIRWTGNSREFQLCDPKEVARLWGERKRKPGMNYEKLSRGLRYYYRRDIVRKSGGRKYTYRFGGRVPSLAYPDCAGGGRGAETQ
# Outline: as §1
# ELF3 = target: T11, ELF3 (Homo sapiens, UniProt P78545 1-371); conditions: protein: recombinant; tags: N-terminal GST; dsDNA, one strand shown
# T11 sequence: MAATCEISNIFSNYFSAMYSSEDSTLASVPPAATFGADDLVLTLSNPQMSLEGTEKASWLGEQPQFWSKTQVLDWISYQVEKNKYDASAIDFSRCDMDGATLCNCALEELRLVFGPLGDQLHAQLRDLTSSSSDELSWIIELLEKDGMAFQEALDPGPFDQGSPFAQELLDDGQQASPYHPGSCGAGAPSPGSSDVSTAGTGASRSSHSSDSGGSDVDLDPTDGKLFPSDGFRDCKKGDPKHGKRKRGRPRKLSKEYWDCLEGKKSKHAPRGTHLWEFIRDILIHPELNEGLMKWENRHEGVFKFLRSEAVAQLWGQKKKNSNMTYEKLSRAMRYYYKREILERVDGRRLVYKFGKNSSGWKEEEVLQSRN
# Outline: as §1
# CRX = CRX (Homo sapiens, UniProt O43186 1-299); conditions: protein: recombinant; tags: N-terminal GST; dsDNA, one strand shown
# Outline: as §1
# ETV1 = ETV1 (Homo sapiens, UniProt P50549 1-477); conditions: protein: recombinant; tags: N-terminal GST; dsDNA, one strand shown
# Outline: as §1
# Sequence of CRX (O43186 whole entry): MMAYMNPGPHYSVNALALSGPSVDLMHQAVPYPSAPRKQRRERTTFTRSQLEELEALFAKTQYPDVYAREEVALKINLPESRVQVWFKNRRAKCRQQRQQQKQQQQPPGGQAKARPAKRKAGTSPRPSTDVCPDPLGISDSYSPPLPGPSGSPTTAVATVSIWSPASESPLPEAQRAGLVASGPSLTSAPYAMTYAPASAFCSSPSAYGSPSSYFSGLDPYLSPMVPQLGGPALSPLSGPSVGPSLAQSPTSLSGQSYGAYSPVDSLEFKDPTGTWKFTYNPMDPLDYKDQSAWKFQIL
# Sequence of SPIB (Q01892 whole entry): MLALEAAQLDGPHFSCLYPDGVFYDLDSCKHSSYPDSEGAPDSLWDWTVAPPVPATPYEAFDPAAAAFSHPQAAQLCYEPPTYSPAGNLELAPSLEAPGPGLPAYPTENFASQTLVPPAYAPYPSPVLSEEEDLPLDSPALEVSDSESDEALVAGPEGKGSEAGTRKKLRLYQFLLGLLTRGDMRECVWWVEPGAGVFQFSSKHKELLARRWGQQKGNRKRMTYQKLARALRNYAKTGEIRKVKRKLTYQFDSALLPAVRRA
# Sequence of ELF4 (Q99607 whole entry): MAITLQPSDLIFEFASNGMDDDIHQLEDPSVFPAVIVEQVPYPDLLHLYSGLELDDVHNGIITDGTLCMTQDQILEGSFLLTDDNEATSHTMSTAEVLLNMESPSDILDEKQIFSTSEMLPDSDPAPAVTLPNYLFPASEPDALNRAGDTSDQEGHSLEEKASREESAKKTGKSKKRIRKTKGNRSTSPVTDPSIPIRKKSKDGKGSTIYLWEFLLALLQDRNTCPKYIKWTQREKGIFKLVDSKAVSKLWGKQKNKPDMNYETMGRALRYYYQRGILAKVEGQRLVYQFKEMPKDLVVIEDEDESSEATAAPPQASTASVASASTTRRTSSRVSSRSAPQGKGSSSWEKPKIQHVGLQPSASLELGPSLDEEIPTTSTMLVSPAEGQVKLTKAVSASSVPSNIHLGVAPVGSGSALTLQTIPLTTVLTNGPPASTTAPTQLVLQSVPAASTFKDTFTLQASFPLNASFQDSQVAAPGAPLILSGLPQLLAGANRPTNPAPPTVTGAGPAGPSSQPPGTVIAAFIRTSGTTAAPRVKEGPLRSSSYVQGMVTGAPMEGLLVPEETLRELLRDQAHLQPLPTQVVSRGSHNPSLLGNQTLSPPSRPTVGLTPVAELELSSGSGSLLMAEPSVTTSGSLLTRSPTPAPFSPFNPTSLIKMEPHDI
# Sequence of HSF1 (Q00613 whole entry): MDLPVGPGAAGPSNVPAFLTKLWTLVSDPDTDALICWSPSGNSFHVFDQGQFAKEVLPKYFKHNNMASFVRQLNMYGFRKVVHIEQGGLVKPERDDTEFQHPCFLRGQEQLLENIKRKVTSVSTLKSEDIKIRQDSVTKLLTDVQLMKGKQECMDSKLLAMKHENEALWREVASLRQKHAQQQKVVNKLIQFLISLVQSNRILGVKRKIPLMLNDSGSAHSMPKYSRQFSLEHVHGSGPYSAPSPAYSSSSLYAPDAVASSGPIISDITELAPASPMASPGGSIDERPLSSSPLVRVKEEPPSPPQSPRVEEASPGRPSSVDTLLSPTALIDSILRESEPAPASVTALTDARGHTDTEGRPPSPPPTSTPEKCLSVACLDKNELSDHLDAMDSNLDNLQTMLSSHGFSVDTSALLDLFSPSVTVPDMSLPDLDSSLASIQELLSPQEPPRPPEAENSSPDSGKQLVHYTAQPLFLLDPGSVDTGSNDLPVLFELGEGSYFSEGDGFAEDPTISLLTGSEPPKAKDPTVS
# Sequence of ELF1 (P32519 whole entry): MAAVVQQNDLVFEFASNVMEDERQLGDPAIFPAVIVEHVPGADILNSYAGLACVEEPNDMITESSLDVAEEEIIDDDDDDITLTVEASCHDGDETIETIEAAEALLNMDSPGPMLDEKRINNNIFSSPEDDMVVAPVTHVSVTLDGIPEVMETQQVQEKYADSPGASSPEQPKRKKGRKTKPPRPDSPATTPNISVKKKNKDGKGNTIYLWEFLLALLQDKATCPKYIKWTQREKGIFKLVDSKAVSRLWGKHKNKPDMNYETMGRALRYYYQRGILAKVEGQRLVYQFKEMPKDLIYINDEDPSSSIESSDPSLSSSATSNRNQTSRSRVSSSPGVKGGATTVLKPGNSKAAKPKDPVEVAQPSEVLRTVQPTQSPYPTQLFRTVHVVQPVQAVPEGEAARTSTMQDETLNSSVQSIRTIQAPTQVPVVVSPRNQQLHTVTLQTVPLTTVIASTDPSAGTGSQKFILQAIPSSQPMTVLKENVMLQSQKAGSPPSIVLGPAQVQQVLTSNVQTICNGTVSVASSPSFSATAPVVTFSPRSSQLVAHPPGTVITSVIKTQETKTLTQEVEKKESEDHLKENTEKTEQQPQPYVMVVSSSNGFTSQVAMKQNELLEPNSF
# Sequence of ETV1 (P50549 whole entry): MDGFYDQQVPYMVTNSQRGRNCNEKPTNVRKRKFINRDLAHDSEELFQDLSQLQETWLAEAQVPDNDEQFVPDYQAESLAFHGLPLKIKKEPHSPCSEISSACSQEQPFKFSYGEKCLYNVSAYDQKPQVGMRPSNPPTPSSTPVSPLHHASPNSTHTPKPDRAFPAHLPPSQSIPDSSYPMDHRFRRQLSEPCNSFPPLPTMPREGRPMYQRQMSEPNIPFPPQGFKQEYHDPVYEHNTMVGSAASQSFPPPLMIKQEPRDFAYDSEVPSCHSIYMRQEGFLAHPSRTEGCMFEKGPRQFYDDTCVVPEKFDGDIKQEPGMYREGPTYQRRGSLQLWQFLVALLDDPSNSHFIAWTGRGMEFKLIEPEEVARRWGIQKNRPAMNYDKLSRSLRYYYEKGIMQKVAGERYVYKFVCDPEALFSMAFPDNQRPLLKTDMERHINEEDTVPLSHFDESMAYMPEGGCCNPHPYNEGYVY
# Sequence of ETV5 (P41161 whole entry): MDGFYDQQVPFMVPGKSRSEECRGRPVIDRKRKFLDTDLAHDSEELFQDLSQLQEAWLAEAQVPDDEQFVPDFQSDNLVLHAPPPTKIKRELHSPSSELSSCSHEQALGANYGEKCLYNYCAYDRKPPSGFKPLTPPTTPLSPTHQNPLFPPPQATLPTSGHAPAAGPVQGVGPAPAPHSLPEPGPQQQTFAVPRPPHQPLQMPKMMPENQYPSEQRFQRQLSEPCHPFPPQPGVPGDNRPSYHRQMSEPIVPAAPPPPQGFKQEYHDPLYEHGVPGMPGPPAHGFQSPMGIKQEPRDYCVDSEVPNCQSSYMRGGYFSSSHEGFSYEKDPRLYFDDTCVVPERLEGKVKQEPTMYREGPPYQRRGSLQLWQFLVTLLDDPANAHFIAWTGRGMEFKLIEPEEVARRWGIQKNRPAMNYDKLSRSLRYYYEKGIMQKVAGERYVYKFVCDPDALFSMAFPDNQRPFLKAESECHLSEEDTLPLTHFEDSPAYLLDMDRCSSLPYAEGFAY
sequence,measurement,setting,value
AACCTG,binding signal,FLI1,"1.19 fold enrichment (6-mer frequency, TF over GST control)"
same,binding signal,ELK1,"1.2 fold enrichment (6-mer frequency, TF over GST control)"
same,binding signal,GABPA,"1.17 fold enrichment (6-mer frequency, TF over GST control)"
same,binding signal,ERG,"1.09 fold enrichment (6-mer frequency, TF over GST control)"
same,binding signal,ELF1,"1.16 fold enrichment (6-mer frequency, TF over GST control)"
same,binding signal,EHF,"1.22 fold enrichment (6-mer frequency, TF over GST control)"
same,binding signal,SPI1,"1.27 fold enrichment (6-mer frequency, TF over GST control)"
same,binding signal,SPIB,"1.12 fold enrichment (6-mer frequency, TF over GST control)"
same,binding signal,ELK3,"1.21 fold enrichment (6-mer frequency, TF over GST control)"
same,binding signal,FEV,"1.2 fold enrichment (6-mer frequency, TF over GST control)"
same,binding signal,ETV5,"1.16 fold enrichment (6-mer frequency, TF over GST control)"
same,binding signal,HSF1,"1.03 fold enrichment (6-mer frequency, TF over GST control)"
same,binding signal,SPIC,"1.04 fold enrichment (6-mer frequency, TF over GST control)"
same,binding signal,ELF4,"1.25 fold enrichment (6-mer frequency, TF over GST control)"
same,binding signal,ELK4,"1.3 fold enrichment (6-mer frequency, TF over GST control)"
same,binding signal,ETV2,"1.16 fold enrichment (6-mer frequency, TF over GST control)"
same,binding signal,ELF3,"1.12 fold enrichment (6-mer frequency, TF over GST control)"
same,binding signal,CRX,"1.1 fold enrichment (6-mer frequency, TF over GST control)"
same,binding signal,ETV1,"1.14 fold enrichment (6-mer frequency, TF over GST control)"
